Screens from PubChem BioAssay.
TDP1 cell noCPT = qHTS for Inhibitors of human tyrosyl-DNA phosphodiesterase 1 (TDP1): qHTS in cells in absence of CPT. DT40 Tdp1-/- hTDP1 cells, no CPT, ATP luminescence, 48 h. Potency, µM (series often up to 46.2 µM), for the others: at the highest dose activity change, negative = growth inhibition, most hits filed as inhibitors. 15% of 420,000 active; also: potency is read from the fitted curve at half-maximal effect; nearly all actives have a fitted effect of over 55% in size
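Readout: luminescence from CellTiter-Glo after 30 min in the dark at RT. Cells: DT40 Tdp1-/- with stable hTDP1, 400/well. Exposure: compounds alone, ≥48 hr, 37 °C.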
IL1B secr inh = qHTS for Inhibitors of Inflammasome Signaling: IL-1-beta AlphaLISA Primary Screen; THP-1 LPS/ATP IL-1B secretion, AlphaLISA, 16 h; hits give low values; 4.7% of 360,000 active; activity change, % at 57.5 µM; in the data active = activity change below about -50%; inconclusive = mostly about -30% to -49%
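Secreted IL-1B measured by AlphaLISA bead assay after 16 h compound exposure of THP-1 cells; compounds (final up to 57.5 uM) added 1 h before LPS (250 ng/mL) and ATP (1.25 mM) stimulation; lower signal means less secretion.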
DT40 TDP1 CPT = qHTS for Inhibitors of human tyrosyl-DNA phosphodiesterase 1 (TDP1): qHTS in cells in presence of CPT; Potency, µM (highest dose often 46.2 µM), for inactives: top-dose activity change, negative = growth inhibition, most hits filed as inhibitors; 12% of 420,000 active; chicken DT40 Tdp1-/-;hTDP1 cells + 20 nM CPT, ATP luminescence, 48 h; also: potency is read from the fitted curve at half-maximal effect; nearly all actives have a fitted effect of over 55% in size
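Chicken DT40 Tdp1-/- cells stably complemented with human TDP1 were seeded at 400 cells/well in medium containing 20 nM camptothecin, exposed to pin-transferred compounds, and grown at 37 °C for at least 48 hr. Viability was read as ATP luminescence.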
HT1080 IDH1KD tx = qHTS for induction of synthetic lethality in tumor cells producing 2HG: qHTS for the HT-1080-IDH1KD cell line. HT-1080 IDH1 knockdown viability, ATP luminescence, 48 h. Potency, µM (doses to about 46.1 µM), without a hit: at the top dose activity, negative = toxicity, actives largely listed as cytotoxic. 2% of 360,000 active. AID 686971, 2013;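 also: potency is read from the fitted curve at half-maximal effect; 0% = DMSO wells and -100% = cell-free medium wells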
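HT-1080-IDH1KD cells (IDH1 knocked down), 750/well in RPMI with 5% FBS, treated with compound 48 h at 37 degrees C. Viability by CellTiter-Glo luminescence, normalised to DMSO and no-cell wells; concentration-response curves classed.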
ELG1 repair inh = qHTS screen for small molecules that inhibit ELG1-dependent DNA repair in human embryonic kidney (HEK293T) cells expressing luciferase-tagged ELG1 | HEK293T ELG1-luciferase reporter, luminescence, 16 h; DNA damage induced by 5-fluorouridine | Potency, µM (highest dose often 46.1 µM), for inactives: top-dose activity change, negative = inhibition, usual class: inhibitors | 2.3% of 330,000 active; also: potency is read from the fitted curve at half-maximal effect; nearly all actives have a fitted effect of over 55% in size
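Step one: seed 2,000 cells per well. Step two: pin-transfer compound or DMSO alongside 5-fluorouridine. Step three: incubate 16 hr, 37 °C, 5% CO2. Step four: add ONE-Glo, wait 30 min, read luminescence.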
HT1080-NT tox = qHTS for induction of synthetic lethality in tumor cells producing 2HG: qHTS for the HT-1080-NT fibrosarcoma cell line; 1.6% of 360,000 active; HT-1080-NT fibrosarcoma viability, CellTiter-Glo ATP luminescence, 48 h; AID 686970, 2013; Potency, µM (doses to about 46.1 µM), for inactives: top-dose activity, negative = less viability, actives largely listed as cytotoxic;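 also: NT is the 2HG producing partner of a matched IDH1 knockdown line; potency is read from the fitted curve at half-maximal effect; 0% = DMSO-treated cells and -100% = media-only wells without cells; nearly all actives have a fitted effect of over 55% in size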
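Fibrosarcoma NT cells, 750 per well in 5% FBS RPMI, were exposed to compound for 48 hours. Viability: CellTiter-Glo luminescence.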
* hit, by the source's call; ? = inconclusive; / = no result shown; [ ] = remark or other dose. Hits are enriched below; roughly 19% of the tested compounds scored in any of these assays. Unless noted, calls follow the shape of the dose curve; as a rule, active = well fitted curve in the direction sought with a large enough effect; inconclusive = small, poorly fitted or top-dose-only effect, or another doubt; inactive = no such curve, though single readings can be large; an effect the other way counts as inactive or inconclusive. Unless noted, % is scaled to controls: 0 for no effect and ±100 for the full control effect.

SMILES	TDP1 cell noCPT	IL1B secr inh	DT40 TDP1 CPT	HT1080 IDH1KD tx	ELG1 repair inh	HT1080-NT tox
CC(=O)Nc1ccc(Nc2ncnc3c2cnn3C)cc1	?	/	16.4µM*	/	/	/
Cc1ccc(C)c(NC(=O)CN(C)C(=O)c2cc(C3CC3)nn2-c2ccccc2)c1	?	-8.1	16.4µM*	0.0%	?	-13.3%
O=c1c(S(=O)(=O)c2ccccc2)cn(Cc2ccccc2)c2cc(N3CCOCC3)c(F)cc12	?	/	20.6µM*	/	/	/
O=C(CCN1c2ccccc2Sc2ccccc21)OCc1nnc(-c2ccccc2)o1	-4.2%	11.9	-12.4%	0.6%	-9.3%	-1.8%
CCOC1CCCc2oc(-c3ccc(OC)cc3)c(C(=O)NCCCCO)c21 (centres undefined)	-21.1%	-20.1	-7.5%	14.3%	/	-0.7%
CCC(C)NS(=O)(=O)c1ccc(OCC(=O)NCc2ccccn2)cc1 (centres undefined)	-4.0%	9.8	?	10.7%	1.7%	28.6%
CCN1CCN(c2ncc3c(n2)CC(c2ccc(OC)c(OC)c2)CC3=O)CC1 (centres undefined)	14.6µM*	11.7	23.1µM*	12.6µM*	?	11.2µM*
CN1OC[C@@H]2CN(Cc3ccc(Cl)cc3)[C@H](c3cccc(Br)c3)C[C@@H]21	16.4µM*	-3.6	?	-14.2%	/	-8.5%
COc1ncc2ncc(=O)n(Cc3cccs3)c2n1	-20.8%	/	-5.3%	/	/	/
CCCCn1c(SCC#N)nc2ccccc2c1=O	?	/	7.5%	/	/	/
Cc1cccc(OCc2nnc(SCC(=O)NC3CCCC3)n2C)c1	-1.9%	-0.5	-5.9%	6.6%	-0.5%	9.2%
CCCn1c(C)cc(/C=C(\C#N)C(=O)OCC(=O)Nc2ccc(OC)c(Cl)c2)c1C	11.6µM*	3.9	-27.2%	-2.1%	-19.6%	-3.3%
COc1ccccc1Nc1nc(-c2ccccc2)nc2ccccc12	?	-8.6	?	-3.0%	-28.6%	1.5%
Cc1ccc(N=Nc2ccc(O)c3ncccc23)cc1	13µM*	2.1	13µM*	1.64µM*	?	?
CCCNC(=O)C1(C)CCCN(Cc2ccc(-n3ccnc3)cc2)C1 (centres undefined)	1.9%	-1.6	-23.1%	?	/	7.1%
O=C(CCn1c(=O)c2ccccc2n(Cc2cccc([N+](=O)[O-])c2)c1=O)N1CCc2ccccc2C1	?	-11.4	?	-8.6%	7.5%	0.3%
O=C(CN1C(=O)NC2(CCCCCC2)C1=O)N1CCC(Cc2ccccc2)CC1	16.4µM*	17.0	?	-10.7%	?	-12.4%
O=C(NCc1ccccc1Cl)NCc1noc2ccccc12	9.2µM*	/	?	/	/	/
CCCn1cc(S(=O)(=O)c2cc(C)ccc2C)c(=O)c2cc(F)c(N3CCCCCC3)cc21	-83.8%	/	?	/	/	/
CCCCC1=CC2=C(c3ccco3)C(=O)C(C)(OC(=O)c3ccc(OC)cc3)C(=O)C2=CN1CC1CC1 (centres undefined)	18.4µM*	-20.7	8.2µM*	-2.1%	-23.9%	-9.1%
COc1ccc(C(=O)O/N=C(\N)c2ccc(OC)c(OC)c2)c(OC)c1	?	-54.2*	?	0.0%	?	-5.7%
CCN(CC)C(=O)c1sc2c(c1C)c(=O)n(-c1ccc(C)c(C)c1)c(=O)n2Cc1cc(=O)n2ccccc2n1	-12.7%	/	-15.6%	/	/	/
COc1ccc(-c2nc3cc(C)ccn3c2NCc2ccc3c(c2)OCO3)cc1	?	-1.6	?	-21.7%	-14.5%	-10.8%
CCOC(=O)c1ccc(Nc2nnc3nc(C)cc(C)n23)cc1	-7.3%	-15.1	-8.5%	8.3%	12.1%	12.0%
CCN(C(=O)C(C)Sc1nnc(-c2ccncc2)n1C)C1CCCCC1 (centres undefined)	-2.2%	-1.8	-14.8%	0.3%	-3.7%	-0.2%
SMILES	TDP1 cell noCPT	IL1B secr inh	DT40 TDP1 CPT	HT1080 IDH1KD tx	ELG1 repair inh	HT1080-NT tox
CC(C)c1nnc(NC(=O)CCC2CCCCC2)s1	7.6%	23.3	2.2%	15.2%	?	6.1%
COc1ccc(-c2noc(CNC(=O)COc3cccc(C)c3C)n2)cc1	20.6µM*	/	?	/	/	/
COc1ccc(C(=O)N2CCC3(CC2)CN(C(=O)Nc2cccc(C#N)c2)C3)cc1	?	/	-13.1%	/	/	/
Cc1ccc(N(CC(=O)NC(C)c2ccccc2)S(=O)(=O)c2c(C)noc2C)cc1 (centres undefined)	16.4µM*	-2.5	?	11.6%	-2.7%	0.1%
S=c1[nH]nc(COc2ccccc2)n1-c1ccc(Cl)cc1	23.1µM*	19.6	14.3%	0.5%	/	1.5%
CN1CCN(S(=O)(=O)c2cccc(C(=O)NCc3ccccc3Cl)c2)CC1	0.7%	-9.4	-1.4%	-10.0%	4.6%	-3.5%
COc1cc2nc(N(C)C)c(CNC3CCOC(C)(C)C3)cc2c(OC)c1OC (centres undefined)	-23.2%	/	-6.7%[9.04 µM]	/	/	/
O=C(NCc1ccccc1)c1ccc(S(=O)(=O)N2CCCc3ccccc32)cc1	1.6%	-29.9	-27.5%	-5.8%	-16.6%	-2.6%
CCOc1ccccc1CNS(=O)(=O)c1cc2c(cc1C)NC(=O)CO2	23.1µM*	/	?	/	/	/
CC(C)N1CCC1(C)C(=O)Nc1ccc(-n2cccc2)cc1 (centres undefined)	?	-18.5	14.6µM*	4.2%	/	4.2%
CCCC1OC2C[C@@H]3[C@H]4CCC5=CC(=O)C=C[C@]5(C)[C@H]4C(O)C[C@]3(C)[C@]2(C(=O)CO)O1 (some centres undefined)	?	/	11.2µM*	/	/	/
CCCC1=Nc2cc(C(=O)NCCCOC(C)C)ccc2Sc2ccccc21	4.11µM*	41.2	4.61µM*	18.4µM*	-1.2%	11.6µM*
CCN1CCN(CCCNC(=O)c2cc3cc4ccc(OC)cc4nc3o2)CC1	?	-84.9*	-5.5%	-15.0%	4.4%	-19.9%
